# Results from PubChem BioAssay AID1835 (Johns Hopkins Ion Channel Center, 2009).
# Among all 2,400 compounds or so, about 750 (31%) were called active. Some of the results follow. Values without a mark were called inactive.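 How the source made its calls: active means median signal gain over dofetilide-blocked control wells reaching their mean plus 3 SD, so readout 1 at least 0; inactive means the rest.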
# Biological target: Voltage-gated inwardly rectifying potassium channel KCNH2 (Homo sapiens) (UniProt Q12809)
# Experiment: modulators restoring hERG flux under dofetilide – cell-based, thallium flux, duplicate retest, dofetilide IC70, confirmation (AID 1835)
# Conditions: hERG cell line, FluxOR thallium flux, dofetilide-blocked; at 10 µM; hits give high values
# Chain of Voltage-gated inwardly rectifying potassium channel KCNH2 (Homo sapiens) (Q12809 whole entry, looked up): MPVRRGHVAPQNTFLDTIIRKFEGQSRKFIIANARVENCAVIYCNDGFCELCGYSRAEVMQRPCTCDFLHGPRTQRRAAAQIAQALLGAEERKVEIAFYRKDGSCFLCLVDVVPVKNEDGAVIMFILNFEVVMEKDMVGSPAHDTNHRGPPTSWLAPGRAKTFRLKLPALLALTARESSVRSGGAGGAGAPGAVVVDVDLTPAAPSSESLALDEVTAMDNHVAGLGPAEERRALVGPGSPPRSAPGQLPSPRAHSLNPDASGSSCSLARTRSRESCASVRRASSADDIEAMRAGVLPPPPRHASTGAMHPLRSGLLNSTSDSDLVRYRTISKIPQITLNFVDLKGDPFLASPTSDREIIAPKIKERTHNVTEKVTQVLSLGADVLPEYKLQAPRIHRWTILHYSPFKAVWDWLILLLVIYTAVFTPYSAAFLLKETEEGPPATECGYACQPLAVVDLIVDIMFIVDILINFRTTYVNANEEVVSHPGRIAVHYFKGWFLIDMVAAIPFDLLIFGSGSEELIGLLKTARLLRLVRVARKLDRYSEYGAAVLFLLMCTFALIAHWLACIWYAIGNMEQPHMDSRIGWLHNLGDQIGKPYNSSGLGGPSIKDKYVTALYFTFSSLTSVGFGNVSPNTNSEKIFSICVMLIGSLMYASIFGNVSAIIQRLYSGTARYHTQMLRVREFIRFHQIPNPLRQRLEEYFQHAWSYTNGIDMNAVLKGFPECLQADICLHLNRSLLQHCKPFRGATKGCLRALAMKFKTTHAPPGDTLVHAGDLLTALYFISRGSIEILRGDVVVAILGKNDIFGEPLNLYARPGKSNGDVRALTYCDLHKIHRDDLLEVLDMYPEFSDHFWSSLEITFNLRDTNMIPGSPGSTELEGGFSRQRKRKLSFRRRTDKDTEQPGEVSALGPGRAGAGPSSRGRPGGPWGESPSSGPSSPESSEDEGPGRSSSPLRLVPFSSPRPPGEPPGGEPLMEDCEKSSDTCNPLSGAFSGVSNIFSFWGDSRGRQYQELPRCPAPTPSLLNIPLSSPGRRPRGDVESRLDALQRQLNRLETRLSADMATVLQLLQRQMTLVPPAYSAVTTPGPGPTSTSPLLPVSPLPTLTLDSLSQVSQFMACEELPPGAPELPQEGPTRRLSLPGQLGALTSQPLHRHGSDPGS
row,Structure (SMILES),"activity increase over dofetilide control, less the hit threshold"
1,CCOc1ccc(C(C)NC(=S)NC2CCCCC2)cc1 (stereo not given),-9%
2,CCOC(=O)c1cnc(-n2nc(C)cc2C)nc1NNc1nc(-c2ccccc2)cc(-c2ccccc2)n1,-12%
3,COCCNC(=O)C1CC(=O)N(c2ccc(OC)cc2)C1c1ccc(OC)cc1 (stereo not given),-24%
4,Cc1ccccc1C(=O)NNC(=O)c1cccc([N+](=O)[O-])c1,-31%
5,CCn1c(O)c(N=NC2=NC(=O)CS2)c2cc(C)ccc21,-10%
6,CCOC(=O)c1sc(=S)n2c1[nH]c(=O)c1ccc(C(=O)OC)cc12,51% (active)
7,CCCSC(=S)c1c(C)[nH]n(-c2ccccc2)c1=O,0%
8,O=C(CN1C(=O)S/C(=C\c2cccs2)C1=O)Nc1ccc(O)c(C(=O)O)c1,-3%
9,CC(NC(=O)c1ccc(Br)cc1)c1ccc2c(c1)CCCC2 (stereo not given),12% (active)
10,Cc1cnc(C(=O)Nc2nccs2)cn1,-22%
11,OC(CNCC(c1ccc(Cl)cc1Cl)c1c[nH]c2ccccc12)c1ccccc1 (stereo not given),-48%
12,CCC(C)Sc1nc2c([nH]c3ccccc32)c(=O)n1C (stereo not given),-5%
13,Cc1csc(NC(=O)c2cc3c(s2)CCCC3)n1,-5%
14,CCCCN(CCCC)C(=S)NC(=O)c1ccccc1Cl,83% (active)
15,CCOC(=O)C1=C(Cc2ccc(C)cc2)C(=O)c2ccccc2C1=O,17% (active)
16,Cc1c(-c2ccn[nH]2)cc(NC(=O)c2ccc(Cl)cc2)c(=O)n1N,7% (active)
17,COc1ccccc1C(=O)COC(=O)c1ccc(-n2cnnn2)cc1,-21%
18,CCOc1ccc(OCC(=O)OCC(=O)N2CCN(C(=O)c3ccco3)CC2)cc1,-2%
19,CCCCC1C2=C(CCCC2=O)OC2=C1C(=O)CCC2,-13%
20,Cc1ccnc(SCCn2c(N3CC(C)OC(C)C3)nc3c2c(=O)n(C)c(=O)n3C)n1 (stereo not given),-26%
21,CC(C)(C)NC(=O)C(=O)NNC(=O)COc1ccccc1,-4%
22,CN1C(=O)/C(=N\OC(=O)c2cccc3ccccc23)c2ccccc21,15% (active)
23,O=C(C1CC(=O)N(c2ccc3c(c2)OCCO3)C1)N1CCCC(C(F)(F)F)C1 (stereo not given),-15%
24,Cc1cc(OCCN2CCCCCC2)ccc1[N+](=O)[O-],-3%
25,CC1CCCC(C(=O)OCc2ccccc2)N1 (stereo not given),-3%

row,Structure (SMILES),"activity increase over dofetilide control, less the hit threshold"
1,Cc1ccc(/C=N/NC(=O)c2cc(C)oc2C)o1,-5%
2,Nc1nc(Br)c2c(F)cccc2c1-c1ccc(Cl)cc1,-6%
3,CCOc1ccc(CC(C(N)=O)C(N)=O)cc1,-12%
4,O=C1NCCN1Cc1ccccc1F,-20%
5,COc1cccc(N=Nc2ccc(O)c3ncccc23)c1,25% (active)
6,COc1ccccc1N=Nc1ccc(O)c2ncccc12,2% (active)
7,Cc1nnc(SCc2cc(=O)oc3cc(O)ccc23)n1Cc1ccccc1,12% (active)
8,NC(=O)c1cccc(N=Cc2cc(Cl)cc(Cl)c2O)c1,6% (active)
9,CCCCOc1ccc(-c2c(C#N)c(N)[nH]c(=S)c2C#N)cc1,38% (active)
10,COc1cccc(OCC(=O)NNC(=O)C(=O)Nc2cccc(C)c2)c1,50% (active)
11,COc1ccc2nc(NC(=S)NC(=O)c3ccco3)sc2c1,2% (active)
12,O=C(Nn1cnnc1)c1ccncc1,-14%
13,O=C(CC(=O)c1ccccc1O)c1cccc(F)c1,-6%
14,Cc1ccc(NC(=O)CSc2nnc(-c3cccnc3)n2-c2ccc(C)cc2)cc1,-20%
15,COc1ccccc1C(=O)NNC(=O)C(=O)NC(C)(C)C,21% (active)
16,COc1ccc(NC(=S)NC(NC(=O)c2cccc3ccccc23)C(Cl)(Cl)Cl)c([N+](=O)[O-])c1 (stereo not given),-23%
17,O=C(NN1C(=O)C2C(c3ccccc3)C=CC(c3ccccc3)C2C1=O)c1ccncc1 (stereo not given),-56%
18,Cc1ccc(F)cc1CNC(=O)C1CCC(=O)N(C2CC2)C1 (stereo not given),-7%
19,O=C(NC(=S)N1CCCc2ccccc21)c1ccc(Br)cc1,32% (active)
20,O=C(Nc1ncc(Br)s1)C(Cc1ccccc1)n1cccc1 (stereo not given),22% (active)
21,CC(=O)c1c(N2CCN(Cc3ccccc3)CC2)[nH]c(-c2ccccc2)nc1=S,15% (active)
22,CCc1ccc(NC(=O)C(=O)NNC(=O)c2cccc(OC)c2)cc1,70% (active)
23,Cc1ccc(Cn2nnc3c(=O)n(CC(=O)N4CCCc5ccccc54)cnc32)cc1,2% (active)
24,Cc1ccc(NC(=O)c2cc(NC(=O)/C=C\C(=O)O)ccc2N2CCCCC2)cc1,-11%
25,CCOC(=O)C1=NN(C(=O)c2ccc(OC)cc2)C(O)(c2ccc(Cl)cc2)C1 (stereo not given),81% (active)

row,Structure (SMILES),"activity increase over dofetilide control, less the hit threshold"
1,CCCN1CCC(NC(=O)CC2C(=O)NCCN2Cc2cccc(OC)c2)CC1 (stereo not given),-6%
2,CCOC(=O)N1CCN(C(=O)c2ccc(C)c(S(=O)(=O)Nc3ccccc3)c2)CC1,-1%
3,O=c1cc(O)c2sc(Nc3ccc(F)c(Cl)c3)nc2[nH]1,-15%
4,O=[N+]([O-])c1cccc(NC(=S)Nc2nc(-c3ccccc3Cl)cs2)c1,-7%
5,O=c1ccn(Cc2ccc(F)cc2)c2ccnc(C(F)(F)F)c12,-15%
6,COc1ccc(/C=C2/S/C(=N/N=C3\CC4CCC3(C)C4(C)C)NC2=O)cc1 (stereo not given),20% (active)
7,Nc1cc(N)nc(SCc2cc(=O)oc3cc4c(cc23)CCC4)n1,-35%
8,COc1cccc(C(=O)CC(=O)C(=O)Nc2ccc(C)cc2Cl)c1,50% (active)
9,O=C(Nc1nnc(-c2ccc3c(c2)CCCC3)o1)c1ccc(Cl)cc1Cl,9% (active)
10,O=C(NN1C(=O)C2C(c3ccccc3)C=CC(c3ccccc3)C2C1=O)c1cccc(Br)c1 (stereo not given),-54%
11,O=C(O)c1sccc1OCc1ccccc1,-8%
12,O=C1NCC(=O)N2C(c3ccccc3)c3[nH]c4ccccc4c3C[C@@H]12 (stereo not given in full),-22%
13,C=C(C)C1CC=C(C)/C(=N/NC(=O)CCC(=O)Nc2ccccc2Cl)C1 (stereo not given),-17%
14,C/C(=N\NC(=O)c1ccc(NS(=O)(=O)c2cccs2)cc1)c1ccc2c(c1)OCO2,-17%
15,O=C(COc1ccc([N+](=O)[O-])cc1)Nc1cccnc1,-25%
16,Cc1ccc(NC(=O)C2C3CCC(O3)C2C(=O)O)cc1C (stereo not given),-1%
17,Fc1ccc2c(c1)C(c1ccncc1)=NNC(c1cccnc1)=N2,-13%
18,CC1(C)Cc2c(sc(NC(=O)C(=O)N3CCCC3)c2C#N)CO1,-2%
19,CC1=[N+]([O-])C(C)(C)C(c2ccc(Br)cc2)=[N+]1[O-],-3%
20,CC1CCCC(C)N1S(=O)(=O)c1ccc(NC(=O)CCn2cnc3ccccc3c2=O)cc1 (stereo not given),-12%
21,O=C1C2C3C=CC(C4CC34)C2C(=O)N1/N=C/c1ccc(-c2ccc(F)cc2[N+](=O)[O-])o1 (stereo not given),-1%
22,O=c1oc2cc(OCCO)ccc2c2c1CCCC2,-8%
23,C=CCn1c2ccccc2c(=O)c2cc(C#Cc3ccsc3)ccc21,17% (active)
24,O=C(Nc1ccc(Cl)cc1)Nn1cnnc1,-14%
25,COCCn1c(=S)[nH]c2sc3c(c2c1=O)CCCC3,28% (active)

row,Structure (SMILES),"activity increase over dofetilide control, less the hit threshold"
1,CCOC(=O)c1sc(NC(=O)c2ccccc2C(=O)O)c(C(=O)OCC)c1C,-4%
2,COc1ccc(OC)c(S(=O)(=O)NCc2cn3cccc(C)c3n2)c1,-17%
3,Cc1onc(-c2ccccc2)c1C(=O)NC(=S)Nc1sc2c(c1C#N)CCCC2,-3%
4,COc1ccc(-n2c(SCC#N)nnc2-c2cccnc2)cc1,-26%
5,CCOc1ccc(C(=O)Nc2ccccc2C(=O)O)cc1,3% (active)
6,Nc1cccc(Oc2cnccn2)c1,-5%
7,CCOc1ccc(-n2cnc3sc(C)c(C)c3c2=O)cc1,-13%
8,CCc1ccc2[nH]c(O)c(N=Nc3nc(-c4ccccc4)cs3)c2c1,-8%
9,CC1=CC(=O)C(C(C)C)=CC1=NC(=O)c1ccc(C)cc1,-36%
10,CSc1ccccc1NC(=S)NCc1ccc(Cl)cc1,-15%
11,Oc1ccc(N=Nc2ccccc2-c2nn[nH]n2)c(O)c1,6% (active)
12,Cc1cc(NC(=O)Cn2c(=O)n(Cc3ccccc3)c(=O)c3ccccc32)no1,-7%
13,C=CCNC(=S)Nc1sc2c(c1C(=O)OCC)CC(C)(CC)OC2 (stereo not given),15% (active)
14,O=[N+]([O-])c1cc(Cl)cc(/C=N/NC(=S)Nc2ccc(S(=O)(=O)N3CCOCC3)cc2)c1O,-3%
15,CCn1ncc(Cl)c1C(=O)NC(=S)Nc1ccccc1Br,46% (active)
16,COC(=O)Nc1c(-c2ccccc2)nc2ccccn12,-4%
17,CCOC(=O)C1=C(Cn2cnc3ccccc32)NC(=O)NC1c1cc(C)ccc1C (stereo not given),-10%
18,O=C(COC(=O)C1CCC(=O)N1)Nc1ccc(Oc2ccccc2)cc1 (stereo not given),-9%
19,COC(=O)C(C)Sc1nnc(Cc2cc(=O)[nH]c(=O)[nH]2)n1-c1cccc(OC)c1 (stereo not given),-17%
20,Cc1ccccc1OCC(=O)N=Nc1c(O)n(C)c2ccccc12,-5%
21,COc1ccc(CCNC(=O)CSc2ccc3nnc(CCNC(=O)c4ccccc4)n3n2)cc1OC,-13%
22,CCCN(CC1CC1)C(=S)Nc1ccccc1F,-7%
23,CN(C(=S)NC(=O)c1ccc(F)cc1)C1CCCCC1,6% (active)
24,COc1cccc(C(=O)NNC(=O)C(=O)Nc2ccc(C)cc2)c1,56% (active)
25,COc1ccc(-c2cc(C(=O)N3CCCC3)no2)cc1,-4%
